We go through 94 molecules from PubChem BioAssay AID449762 (Southern Research Specialized Biocontainment Screening …, 2010).

Structures are written as SMILES. In all, about 330,000 compounds went through this assay and about 1,900 (0.58%) were called active. Not shown: some 4% with an inconclusive outcome. Rule as the data show it: inconclusive = inhibition above about 70% without an active follow-up result; inactive = below that. A selection follows. Measured potencies and affinities stand elsewhere.

The test is described as follows: M. tuberculosis growth inhibition, HTS (AID 449762).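 Also: bacterial growth assessed after seven days of incubation.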 The note with it: M. tuberculosis H37Rv growth inhibition, 7H9 media; at 25 µM; active compounds read high.
Take `COc1cccc(CN(C)C(=O)/C=C/c2ccc(S(=O)(=O)N3CCCCCC3)cc2)c1`: the inhibition was 4.38% (inactive).

For `Cc1cc(=O)oc2ccc(OCC(=O)N3CCc4ccccc43)cc12`, the inhibition was -7.76% (inactive). Next, `Cc1cc(=O)[nH]c(N=N/C(=N/Nc2ccccc2C)c2ccccc2)n1`: 68.7% (inactive). Next, `COc1ccc(N/C(N)=N/c2nc(C)cc(=O)[nH]2)cc1`: 4.61% (inactive); `Oc1ccc(/C=N/Nc2ccc(Cl)nn2)c(O)c1O`: -6.06% (inactive); `CCOc1ccccc1/C=N/Nc1ccc(Cl)nn1`: 13.2% (inactive). Next, `C/C(=N\NC(=S)NCc1ccccc1)c1ccc(Cl)s1`: -0.65% (inactive); `C/C(=N\NC(N)=O)c1ccc(Cl)s1`: -8.77% (inactive).

Turning to `Cc1cccc(N(C)S(=O)(=O)c2c(C)noc2C)c1`, the inhibition is 2.4% (inactive). Take `C/C(CC(=O)Nc1ccccn1)=N\NC(=O)c1ccccc1O`: the inhibition is -3.57% (inactive).

As for `O=C(Nc1ccc2oc(-c3ccc(Cl)c(Cl)c3)nc2c1)c1ncn[nH]1`, the inhibition was 50.6% (inactive).

For `O=C(Nc1ccc2oc(-c3cccc4ccccc34)nc2c1)c1ncn[nH]1`, the inhibition was 9.87% (inactive). The figure for `CC(=O)N(C(C)=O)c1c(C#N)c(C)n(-c2ccccc2)c1C(=O)c1ccccc1` is -0.27% (inactive); for `CCCC(=O)c1ccc(-c2ccccc2)cc1` it is 1.42% (inactive); for `Cc1ccc2nc(NC(=O)CN3C(=O)NC4(CCCCC4)C3=O)sc2c1` it is 5.87% (inactive). Next, `COc1ccccc1NS(=O)(=O)c1cc(C(=O)NCCC(C)C)ccc1F`: 16.6% (inactive). The figure for `CC(C)CCOCc1nc2sc3c(c2c(=O)[nH]1)CCC(C)C3` (centres undefined) is -5.2% (inactive).

With `CCOC(=O)c1nc2sc3c(c2c(=O)[nH]1)CCCC3`, the inhibition is 2.32% (inactive). The figure for `COC(=O)C1CCN(c2nc3ccccc3nc2C(C#N)C(=O)OCC(C)C)CC1` (centres undefined) is -4.17% (inactive); for `COc1ccccc1NS(=O)(=O)c1cccc(NC(=O)C2CC2)c1` it is -4.5% (inactive); for `COc1cc(OC)c(C#N)c(S(=O)(=O)Cc2ccccc2)c1` it is -8.56% (inactive). Next, `O=[N+]([O-])c1ccc(OS(=O)(=O)Cc2ccccc2)cc1`: 4.45% (inactive). The figure for `O=C(CS(=O)(=O)c1cn(CC(=O)N2CCCC2)c2ccccc12)Nc1ccccc1F` is 2.67% (inactive); for `Cc1c(C(c2ccc(F)cc2)c2c(C)n(C)n(-c3ccccc3)c2=O)c(=O)n(-c2ccccc2)n1C` it is 5.49% (inactive); for `COc1ccc(-c2csc(NC(CO)c3nc4ccccc4n3Cc3ccc(C)cc3)n2)cc1` (centres undefined) it is 25.6% (inactive). As to `OCCOCCn1c(C(CO)Nc2nc(-c3ccc(F)cc3)cs2)nc2ccccc21` (centres undefined), the inhibition was 6.37% (inactive). The figure for `Cc1ccc(NCc2nc(SCC(=O)Nc3ccccc3)n[nH]2)cc1` is -2.62% (inactive); for `COc1ccc(NC(=O)C(C)NS(=O)(=O)c2ccccc2)cc1Cl` (centres undefined) it is -8.72% (inactive); for `COc1ccc(NC(=O)C(C)NS(=O)(=O)c2ccc(NC(C)=O)cc2)cc1Cl` (centres undefined) it is -1.73% (inactive). In the case of `COc1ccc(CCN=C(N)NS(=O)(=O)c2ccc(C)cc2)cc1OC`, the inhibition is -1.62% (inactive).

As to `Cc1ccccc1C1c2[nH]c3ccccc3c2CCN1C(=O)c1ccc(=O)n(C)n1` (centres undefined), the inhibition was 53.9% (inactive). Next, `CCc1ccc(C2c3[nH]c4ccccc4c3CCN2C(=O)c2cc[n+]([O-])cc2)cc1` (centres undefined): -3.85% (inactive); `COc1cc(N/C=C(\C(C)=O)c2ccccc2)cc(OC)c1`: 4.79% (inactive); `O=C(Nc1ccc(OCc2ccccc2)cc1)c1ccccc1`: -2.87% (inactive). The figure for `COc1ccc(CCNCC(=O)Nc2ccc(OC(F)F)cc2)cc1` is -4.99% (inactive); for `CCCCC1CCC(C(=O)N(CCCC)c2c(N)n(CCCC)c(=O)[nH]c2=O)CC1` (centres undefined) it is -9.54% (inactive); for `CC1CCc2c(sc3nc(CN4CCOCC4)nc(N4CCc5ccccc5C4)c23)C1` (centres undefined) it is 6.42% (inactive).

As for `Clc1nc(CN2CCOCC2)nc2sc3c(c12)CCC3`, the inhibition was 6.4% (inactive). The figure for `CCc1ccccc1Nc1nc(N)nc(CSCC(=O)c2cc(C)n(C)c2C)n1` is -11.5% (inactive). Consider `O=C(NCCCc1ccc(F)cc1)C1CCC(=O)N(CCCN2CCCC2=O)C1` (centres undefined), for which the inhibition was 11.4% (inactive).

As to `O=C1OCCC1Sc1nnc(-c2ccccc2)o1` (centres undefined), the inhibition was -4.39% (inactive). Next, `O=C1CC(Sc2nnc(-c3ccccc3)o2)C(=O)N1c1ccccc1` (centres undefined): -3.28% (inactive). Next, `COc1ccccc1OCC(=O)Nc1ccc(S(=O)(=O)N2CCOCC2)cc1`: -3.94% (inactive); `CCCCn1c(=O)[nH]c(=O)c2c1nc(-c1ccsc1)n2Cc1ccccc1`: 7.19% (inactive). The figure for `CC(C)c1nnc2n1N=C(c1ccc(Cl)cc1)CS2` is 45.3% (inactive). `CCC(=O)Nc1ccc(C2=Nn3c(nnc3C(C)C)SC2)cc1`: the inhibition is 9.12% (inactive). Consider `Cc1ccc(CN2CCSc3ccc(C(=O)NCC4CCCO4)cc32)cc1` (centres undefined), for which the inhibition is -1.08% (inactive). Regarding `Nc1ccc(Nc2ccc([N+](=O)[O-])cc2[N+](=O)[O-])cc1`, the inhibition was 4.35% (inactive). Turning to `Nc1cc([N+](=O)[O-])ccc1Nc1ccccc1`, the inhibition is 2.95% (inactive). The figure for `COc1ccc2sc(-c3ccc(S(C)(=O)=O)cc3)c(C(=O)NCCc3c[nH]c4ccccc34)c2c1` is 0.16% (inactive); for `CN1C(=O)N(C)C(=O)C2(Cc3cc(N)ccc3N3CCN(c4ccccc4F)CC32)C1=O` (centres undefined) it is -0.78% (inactive). Next, `Cc1ccc(C(=O)NC(=S)N(C)C2CCCCC2)cc1`: 62.7% (inactive); `CN(C(=S)NC(=O)c1ccccc1)C1CCCCC1`: 60.5% (inactive).

`O=C(NCc1ccc2c(c1)OCO2)C1CCC(CNS(=O)(=O)c2ccc(Cl)cc2)CC1` (centres undefined): the inhibition was -12% (inactive). Next, `O=C(CN1C(=O)NC2(CCCC2)C1=O)N1CCN(S(=O)(=O)c2ccc(Cl)c(C(F)(F)F)c2)CC1`: -1.26% (inactive); `Brc1ccc2[nH]cc(/C=N/N3CCCCC3)c2c1`: -3.65% (inactive); `CC1CCCC(C)N1/N=C/c1cccc(Br)c1` (centres undefined): 2.02% (inactive). The figure for `CCCCNS(=O)(=O)c1ccc(OC)c2ncccc12` is -7.49% (inactive); for `COc1cc(NC(=O)c2ccc3snnc3c2)cc(OC)c1` it is -2.63% (inactive); for `C[C@H](NC(=O)c1cc2c(cn1)[nH]c1ccccc12)C(=O)O` it is 61.1% (inactive). The figure for `COC(=O)[C@H](C)NC(=O)c1cc2c(cn1)[nH]c1ccccc12` is 25.1% (inactive); for `Cc1cc(C)c2nc(-c3ccccn3)cc(C(=O)NCCc3ccc(S(N)(=O)=O)cc3)c2c1` it is 2.93% (inactive). Consider `NS(=O)(=O)c1ccc(NC(=O)CSC2=NC(=O)C(c3ccccc3)C(=O)N2)cc1` (centres undefined), for which the inhibition is -4.16% (inactive). The figure for `O=C(CSC1=NC(=O)C(c2ccccc2)C(=O)N1)Nc1cccc(Cl)c1` (centres undefined) is -1.6% (inactive); for `CC1CC(NC(=O)CC#N)CC(C)(C)C1` (centres undefined) it is -2.07% (inactive); for `CCNC(=O)CC1C(=O)N(c2ccc(C)cc2)C(=O)N1CCc1sccc1C` (centres undefined) it is -0.52% (inactive).

Regarding `COc1ccc(OC)c(N(CC(=O)Nc2ccccc2)S(=O)(=O)c2ccccc2)c1`, the inhibition was -0.48% (inactive).

Take `CC1(C(=O)O)CCCC2(C)c3cc(O)ccc3CCC12` (centres undefined): the inhibition is -4.51% (inactive).

Turning to `CC(C)(O)c1ccc2c(c1)CCC1C(C)(C(=O)O)CCCC21C` (centres undefined), the inhibition was -2.51% (inactive). The figure for `Cc1cc(CN(C)C(=O)C2CCC(=O)N(CCc3ccccc3)C2)n[nH]1` (centres undefined) is 8.05% (inactive); for `CC(=O)Nc1ccc(SC(C)C(=O)NC(N)=O)cc1` (centres undefined) it is -6.23% (inactive); for `NC1=NC[C@@H](Cc2ccc(O)cc2)N1CCc1cccc2ccccc12` it is 7.62% (inactive).

`NC1=NC[C@H](Cc2ccc(O)cc2)N1CCc1cccc(F)c1`: the inhibition was -2.28% (inactive). Next, `Cc1cc(=O)oc2cc(OCC(=O)N3CCCC3)ccc12`: -4.87% (inactive); `COc1ccccc1CCC(=O)NNC(=O)c1cccs1`: -0.29% (inactive).

For the molecule `CCCCCCCCCCOC(=O)Cn1c(COc2ccccc2OC)[n+](C)c2ccccc21`, the inhibition was 54.7% (inactive). Next, `CCCCCCCCCCOC(=O)Cn1c(COc2ccccc2)[n+](C)c2ccccc21`: 49.6% (inactive); `COc1ccc([C@H]2CC(=O)C=C(c3cc4ccccc4c4ccccc34)C2)cc1`: -1.17% (inactive); `COc1ccc([C@H]2CC(=O)C=C(c3ccc(Br)c4ccccc34)C2)cc1`: 67.8% (inactive). The figure for `COc1ccc(-c2[nH]ncc2CN2CCCOc3c(cccc3OC)C2)c(OC)c1` is 9.33% (inactive). The figure for `O=C1CCCN1CCC(=O)N1CCCC(Nc2ccc(F)cc2)C1` (centres undefined) is -9.8% (inactive); for `OC(CN1CCN(c2ccccc2Cl)CC1)c1ccccc1` (centres undefined) it is 2.61% (inactive).

With `CC(=O)Nc1ccc(NC(=O)C/C(C)=N/NC(N)=S)cc1`, the inhibition was 3.29% (inactive). Next, `C/C(CC(=O)Nc1cc(Cl)ccc1C)=N\NC(N)=O`: 4.8% (inactive).

For `COc1ccc(C2(c3ccc(OC)cc3)NC(=O)N(CC(=O)Nc3ccc(C(=O)N(C)C)cc3)C2=O)cc1`, the inhibition was -1.84% (inactive). The figure for `CC(C)N=c1scc(-c2ccco2)n1/N=C/c1ccc(O)c(O)c1` is 9.93% (inactive); for `CCN=c1scc(-c2ccco2)n1/N=C/c1ccc(O)cc1` it is 28.5% (inactive). Take `COc1ccc(S(=O)(=O)Nc2ccccc2N2CCOCC2)cc1OC`: the inhibition is 3.88% (inactive). In the case of `CC(Nc1cc(C)cc(C)c1)=[N+](C)CCNS(=O)(=O)c1ccc(Cl)cc1`, the inhibition was -13.9% (inactive).

Take `Cc1ccc(-c2nsc3c(N4CCC(C(N)=O)CC4)ncnc23)cc1`: the inhibition is -5.48% (inactive). The figure for `O=c1c(C=NCc2ccccc2)c(NCc2ccccc2)nc2ccccn12` is 11.6% (inactive); for `COc1ccc(C(=O)N/C(N)=N/c2nc3ccccc3o2)cc1` it is 43% (inactive); for `COC(=O)CSc1nc2ccccc2o1` it is 20% (inactive). With `O=C(O)c1ccc(NS(=O)(=O)c2ccc3c(c2)OCCCO3)cc1`, the inhibition is 5.48% (inactive).

A word on the inhibition: it is the change of the read-out against control, counted positive when it falls.
